TRHR ag – qHTS for Small Molecule Agonists and Allosteric Enhancers of Human TRH Receptor: Primary Screen for Agonists | hit rate 0.18% among 360,000 | Thyrotropin-releasing hormone receptor (Homo sapiens), P34981 | activation, % at 2 µM | TRHR cells, calcium flux fluo-8, FDSS agonist mode; note: 0% is about no effect
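TRHR-expressing cells loaded with fluo-8 calcium dye; 23 nL library compound pin-transferred, kinetic FDSS fluorescence (Ex 480/Em 530) recorded about 180 s for agonist-induced calcium release, before a 10 nM TRH EC20 addition for potentiator mode.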
D1 potentiator – Potentiators of Human D1 Dopamine Receptor: qHTS. HEK293 TREx D1 cells, calcium flux, dopamine EC20 potentiation. potentiation, % at 10 µM. hit rate 0.036% among 360,000. AID 504651, 2011; in the data active = potentiation above about 30%; note: 0% is about no effect
TRHR PAM – qHTS for Small Molecule Agonists and Allosteric Enhancers of Human TRH Receptor: Primary Screen for Enhancers; TRHR cells, fluo-8 calcium fluorescence, EC20 TRH enhancement; enhancement, % at 2 µM; hit rate 0.66% among 360,000; in the data active = enhancement above about 30%; note: 0% is about no effect
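TRHR-expressing cells loaded with fluo-8 calcium dye were read kinetically (ex 480/em 530) during compound addition, then stimulated with an EC20 of TRH (10 nM final). Enhancement of the Gq-mediated intracellular calcium response was scored.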
D1 antag – Antagonist of Human D 1 Dopamine Receptor: qHTS; HEK293 TREx D1 cells, calcium flux, dopamine EC80; hits give low values; D(1A) dopamine receptor (Homo sapiens), P21728; hit rate 3.2% among 360,000; activity change, negative = inhibition, % at 10 µM; in the data active = activity change below about -30%; note: % is set by controls: 0 for no effect and ±100 for the full control effect
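Tetracycline-induced HEK293 T-REx cells with force-coupled D1 receptor were loaded with a no-wash calcium dye. Compound was added after a 10 s baseline and read kinetically for 180 s; EC80 dopamine was then added and calcium flux followed another 180 s.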
D1 ag – Allosteric Agonists of the Human D1 Dopamine Receptor: qHTS; D(1A) dopamine receptor (Homo sapiens), P21728; HEK293 T-REx D1 cells, calcium flux, agonist mode; activation, % at 2 µM; hit rate 1% among 360,000; AID 504660, 2011; note: 0% is about no effect
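Agonism was scored from calcium flux recorded over 180 s (1 read/s) after pintool compound addition, following a 10-cycle baseline. Cells were inducible force-coupled HEK293 TREx D1, plated overnight at 30 C and loaded with no-wash calcium dye.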
USP1-UAF1 inh – Inhibitors of USP1/UAF1: Primary Screen; recombinant USP1/UAF1, Ub-Rhodamine cleavage fluorescence; Ubiquitin carboxyl-terminal hydrolase 1 (Homo sapiens), O94782; hit rate 0.23% among 390,000; Potency, µM (doses to about 57.1 µM), inactives show at the top dose activity change, negative = inhibition, hits mostly inhibitors; active = well fitted inhibition curve with a large enough effect; note: potency is the fitted concentration of half-maximal effect; % is set by controls: 0 for no effect and ±100 for the full control effect; nearly all actives have a fitted effect of over 60% in size
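USP1/UAF1 complex at 1 nM was preincubated with compound for 15 min at room temperature, then Ub-Rho substrate (150nM final) was added. Fluorescence (480/540 nm) was read kinetically, 6 reads every 60 seconds.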
Numbers without * were called inactive; ? = inconclusive; . = no result given. This is a sample that favours compounds with a hit; in the whole collection about 4.4% have one here. Cut-off read from the data, not from the text of the source, unless noted: active = activation above about 30%; inactive = the rest.

SMILES | TRHR ag | D1 potentiator | TRHR PAM | D1 antag | D1 ag | USP1-UAF1 inh
CN(c1ccccc1)S(=O)(=O)c1cccc(NC(=O)CSc2n[nH]c(N)n2)c1 | -0.9 | -19.1 | 1.0 | -44.6* | 1.6 | -16.2%
Cc1ccc(-c2nc(SCCOc3ccccc3C)n3[nH]c(=O)cc3n2)cc1 | -0.4 | -5.5 | 1.3 | 7.5 | 2.2 | -24.8%
CCN1CCN(CCCNC(=O)Cn2nc(C)n3c(cc4c(OC)cccc43)c2=O)CC1 | -0.2 | -1.8 | -1.2 | 12.4 | 1.8 | 3.4%
CCc1ccc(NCc2cc3cc4c(cc3n(CC(=O)Nc3cccc(OC)c3)c2=O)OCO4)cc1 | 14.4 | -2.0 | -5.0 | 3.1 | 56.3* | ?
CC(C)c1ccc(NC(=O)C2=CC=CN3CCS(=O)(=O)N=C23)cc1 | -1.2 | -6.5 | 11.2 | -32.0* | 13.8 | 0.3%
CCCCOC(=O)Cn1c(=O)n(CC(=O)OCCCC)c2ccccc21 | -0.5 | 2.9 | -1.4 | -7.7 | 1.4 | -12.9%
CCN(CC)S(=O)(=O)c1nnc(NC(=O)c2ccccc2Cl)s1 | 0.4 | -0.6 | -1.0 | -5.8 | 0.9 | 1.2%
CC(=O)N1c2ccccc2CC1C(=O)NCc1cccc(Cl)c1 (configuration not stated) | -0.3 | -2.5 | -6.3 | -8.5 | 4.5 | -3.3%
COc1ccc(C2Nc3ccccc3C(=O)N2Cc2ccccc2)cc1COc1ccc(Cl)cc1Cl (configuration not stated) | 0.0 | -0.9 | -0.2 | -2.5 | 6.3 | .
CCCCn1c(CNC(=O)c2ccc(OC)cc2)nnc1SCC(=O)Nc1ccccc1 | -0.1 | -5.6 | -1.0 | -68.6* | 0.9 | -4.5%
Cc1ccc(N=Nc2[nH]c3ccccc3c2O)cc1 | 12.6 | 2.2 | -5.0 | -4.9 | 51.6* | ?
COC(=O)c1cc(F)c(S(=O)(=O)N2CCN(S(=O)(=O)c3ccc4c(c3)OCCO4)CC2)cc1F | 0.9 | 2.3 | 0.8 | -16.4 | 0.1 | .
Cn1c(=O)c2c(-c3ccccc3)n3c(c2n(C)c1=O)C(c1ccco1)Nc1ccccc1-3 (configuration not stated) | -0.3 | 2.4 | 2.7 | -31.1* | 0.8 | -25.3%
CCN(CC)S(=O)(=O)c1ccc2c(c1)nc(CN(C)C(=O)Nc1ccc(C)c(F)c1)n2C | -1.1 | -1.2 | -26.1 | -67.9* | 1.3 | -25.9%
Cc1n[nH]c(C)c1CCCCOc1ccccc1 | 0.2 | -8.2 | -6.7 | -32.2* | 14.7 | -12.2%
O=C(C1COc2ccccc2O1)N1CCN(c2nc3c(F)cccc3s2)CC1 (configuration not stated) | 1.0 | -1.3 | -1.6 | . | 0.0 | -0.2%
Cc1ccc(C)c(NC(=O)CCN2CCN(c3ccccc3F)CC2)c1 | -0.5 | -11.3 | 9.8 | -37.6* | 3.4 | 0.9%
Cc1cc(C(F)(F)F)c2sc(N)nc2n1 | -1.4 | -6.4 | 6.7 | -53.2* | 1.8 | -8.0%
CCSc1nnc([C@H](Cc2ccccc2)NC(=O)OC(C)(C)C)o1 | -0.8 | -0.8 | -4.5 | . | 1.2 | 6.1%
Cc1ccccc1OC(=O)CSc1nnc(-c2ccc(F)cc2)o1 | 0.3 | -2.5 | 11.3 | 12.8 | 3.9 | -8.1%
CCC(Sc1nc(C)cc(=O)[nH]1)C(=O)Nc1nc2c(s1)CCCC2 (configuration not stated) | 1.0 | 1.9 | 14.6 | 23.0 | 0.6 | -10.2%
CC1(C)C2([N+](=O)[O-])CN(CCO)CC1([N+](=O)[O-])CN(CCO)C2 | 0.7 | -0.2 | -3.9 | 17.3 | -1.0 | -5.6%
Cc1nc2ccc(NC(=O)c3ccc(Br)o3)cc2s1 | 0.2 | -4.0 | 3.8 | -31.0* | 8.9 | -7.1%
CN1CCN(CC(=O)NC(=O)NC2CCCCC2)CC1 | 0.4 | -3.1 | -4.0 | 0.4 | 3.3 | -3.1%

Compound activity from PubChem.
